From PubChem BioAssay AID1159580 (chemical genetic matrix, 2015)
“And” between values parts separate entries of the source, which are not always exact repeats. Equal entries are not always repeated. The whole screen tested about 5,500 compounds, of which about 2,000 (36%) were called active. Another 18% or so got no clear call; they are omitted. Rule as the data show it: active = normalized growth mostly below about 0.91 (no sharp cut-off); inconclusive = no clear call, values can overlap the other calls; inactive = mostly above about 0.92. The list shows a part of the results.

Assay: chemical genetic growth profiling, strain panel (AID 1159580);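 also: tested at 20 µM; growth read once vehicle control cultures reached saturation at 30 °C; 1 = growth at the plate median or of vehicle wells; lower values mean less growth of the strain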
Conditions: S. cerevisiae deletion strains, growth OD

Measured: normalized growth

N[C@H](Cc1ccccc1)C(=O)O
inactive: locus YAL013W, strain DEP1, stronger effect = lower value 1.02 | locus YAL021C, strain ccr4, stronger effect = lower value 1.01 | locus YAL026C, strain drs2, stronger effect = lower value 1 | locus YAL030W, strain snc1, stronger effect = lower value 1.01 | locus YBL061C, strain skt5, stronger effect = lower value 1 | locus YBR009C, strain hhf1, stronger effect = lower value 0.968 | locus YBR021W, strain FUR4, stronger effect = lower value 0.98 | locus YBR023C, strain chs3, stronger effect = lower value 1.01 | locus YBR171W, strain sec66, stronger effect = lower value 0.99 | locus YBR229C, strain ROT2, stronger effect = lower value 1.01 | locus YBR231C, strain swc5, stronger effect = lower value 0.971 | locus YBR279W, strain paf1, stronger effect = lower value 0.999 | locus YCL011C, strain gbp2, stronger effect = lower value 1 | locus YCL016C, strain dcc1, stronger effect = lower value 1.03 | locus YCL029C, strain bik1, stronger effect = lower value 1 | locus YCL069W, strain vba3, stronger effect = lower value 0.988 | locus YCR088W, strain abp1, stronger effect = lower value 0.987 | locus YDL005C, strain med2, stronger effect = lower value 0.997 | locus YDL035C, strain GPR1, stronger effect = lower value 1.02 | locus YDL040C, strain nat1, stronger effect = lower value 1 | locus YDL074C, strain BRE1, stronger effect = lower value 1.05 | locus YDL101C, strain DUN1, stronger effect = lower value 1.01 | locus YDL134C, strain PPH21, stronger effect = lower value 1.01 | locus YDL185W, strain tfp1, stronger effect = lower value 1 | locus YDL192W, strain arf1, stronger effect = lower value 1.01 | locus YDR001C, strain nth1, stronger effect = lower value 0.987 | locus YDR069C, strain doa4, stronger effect = lower value 0.997 | locus YDR101C, strain arx1, stronger effect = lower value 1.01 | locus YDR137W, strain rgp1, stronger effect = lower value 0.982 | locus YDR150W, strain NUM1, stronger effect = lower value 1.02 | locus YDR159W, strain sac3, stronger effect = lower value 0.935 | locus YDR162C, strain NBP2, stronger effect = lower value 1.02 | locus YDR195W, strain ref2 0.961 | locus YDR297W, strain sur2, stronger effect = lower value 1 | locus YDR318W, strain mcm21, stronger effect = lower value 0.993 | locus YDR334W, strain swr1, stronger effect = lower value 0.946 | locus YDR335W, strain msn5, stronger effect = lower value 0.994 | locus YDR388W, stronger effect = lower value 1.01 | locus YDR392W, strain spt3, stronger effect = lower value 0.965 | locus YDR502C, strain sam2, stronger effect = lower value 1 | locus YEL003W, strain gim4, stronger effect = lower value 0.983 | locus YEL037C, strain rad23, stronger effect = lower value 0.976 | locus YEL061C, strain CIN8 (second series), stronger effect = lower value 0.962 | locus YEL061C, strain CIN8, stronger effect = lower value 1.01 | locus YER015W, strain faa2, stronger effect = lower value 0.993 | locus YER016W, strain bim1, stronger effect = lower value 1.02 | locus YER110C, stronger effect = lower value 1 | locus YER111C, strain swi4, stronger effect = lower value 0.999 | locus YER155C, strain BEM2 (second series), stronger effect = lower value 0.99 | locus YER155C, strain BEM2, stronger effect = lower value 1 | locus YER167W, strain BCK2, stronger effect = lower value 1.01 | locus YFR010W, strain ubp6, stronger effect = lower value 0.942 | locus YGL078C, strain dbp3, stronger effect = lower value 1.02 | locus YGL086W, strain mad1, stronger effect = lower value 1.01 | locus YGL167C, strain pmr1, stronger effect = lower value 0.983 | locus YGL173C, strain kem1, stronger effect = lower value 0.97 | locus YGL227W, strain vid30, stronger effect = lower value 0.98 | locus YGL240W, strain doc1, stronger effect = lower value 0.955 | locus YGL248W, strain PDE1, stronger effect = lower value 1 | locus YGL253W, strain hxk2, stronger effect = lower value 1 | locus YGR078C, strain PAC10, stronger effect = lower value 1.05 | locus YGR135W, strain pre9, stronger effect = lower value 1 | locus YGR229C, strain SMI1, stronger effect = lower value 1.03 | locus YGR252W, strain gcn5, stronger effect = lower value 0.935 | locus YHR013C, strain ard1, stronger effect = lower value 1 | locus YHR027C, strain rpn1, stronger effect = lower value 0.996 | locus YHR030C, strain SLT2, stronger effect = lower value 1.02 and 1.05 | locus YHR079C, strain IRE1 (second series), stronger effect = lower value 1.01 | locus YHR079C, strain IRE1, stronger effect = lower value 1.06 | locus YHR094C, strain hxt1, stronger effect = lower value 1 | locus YHR129C, strain ARP1, stronger effect = lower value 1.01 | locus YHR142W, strain chs7, stronger effect = lower value 0.992 | locus YHR200W, strain rpn10, stronger effect = lower value 1 | locus YIL066C, strain RNR3, stronger effect = lower value 1.02 | locus YIL073C, strain SPO22, stronger effect = lower value 1.04 | locus YIL125W, strain kgd1, stronger effect = lower value 0.994 | locus YIR030C, strain dcg1, stronger effect = lower value 1.02 | locus YJL092W, strain hpr5, stronger effect = lower value 1 | locus YJL095W, strain BCK1 (second series), stronger effect = lower value 0.996 | locus YJL095W, strain BCK1, stronger effect = lower value 1.02 and 1.05 | locus YJL115W, strain asf1, stronger effect = lower value 0.979 | locus YJL129C, strain trk1, stronger effect = lower value 1 | locus YJL134W, strain LCB3, stronger effect = lower value 1.01 | locus YJL154C, strain vps35, stronger effect = lower value 0.977 | locus YJL164C, strain tpk1, stronger effect = lower value 0.979 | locus YJL166W, strain qcr8, stronger effect = lower value 0.981 | locus YJL168C, strain set2, stronger effect = lower value 0.992 | locus YJL187C, strain SWE1 (second series), stronger effect = lower value 1.02 | locus YJL187C, strain SWE1, stronger effect = lower value 1.02
